GLP1R ag – activates the human GLP-1 receptor. Potency, µM (highest dose often 45.6 µM), inactives show top-dose activation, most hits filed as activators. HEK293 GLP-1R CRE-luciferase, luminescence, 4-6 h; cells express a hypersensitive GLP-1R form. AID 624172. P43220. actives 0.007% (n = 380,000); further: potency means the concentration at half of the fitted maximal effect; % of control where 0% means no effect
GLS inhibitor – glutaminase GLS (human) inhibition; AID 624170; GLS enzymatic activity, qHTS titration; Potency, µM (top dose mostly 45.5 µM), without a hit: at the top dose activity change, negative = inhibition, most hits filed as inhibitors; O94925; actives 0.21% (n = 410,000); further: potency means the concentration at half of the fitted maximal effect; on the % scale 0 is the no-effect control and ±100 the full control effect
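Assay buffer: 45 mM KH2PO4 pH 8.2, 0.02% Tween-20. hKGA acts on L-glutamine (1 mM solution added); product glutamate is reported by an oxidase/peroxidase Amplex Red coupling, with fluorescence taken at baseline and 30 min.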
KCNH2 3.1 inh – KCNH2 3.1 (human) potassium channel inhibition. U2OS KCNH2 3.1, thallium flux FluxOr; active compounds read low. activity change, % (tested at about 1.8 µM). actives 0.95% (n = 340,000). AID 720553;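 active means maximum activity change below -70%; inconclusive means maximum activity change from -70% to -50%; inactive means maximum activity change above -50%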;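 further: thallium influx rate constant from kinetic fluorescence after stimulation buffer; on the % scale 0 is the no-effect control and ±100 the full control effect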
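FluxOr-based Tl+ influx in U2OS cells transduced with KCNH2 3.1 virus; rate constants normalized to DMSO controls.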
KCNH2 WT inh – inhibitors of human wildtype KCNH2 potassium channel | U2OS, BacMam KCNH2, thallium flux FluxOr; active compounds read low | activity change, % at 1.84 µM | actives 0.37% (n = 340,000) | AID 720551;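 active means maximum activity change below -70%; inconclusive means maximum activity change between -70% and -50%; inactive means maximum activity change above -50%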; further: on the % scale 0 is the no-effect control and ±100 the full control effect
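U2OS cells transduced with wild-type KCNH2 virus are loaded with FluxOr dye for 45 min, and thallium flux is measured in kinetic reads before and after stimulation buffer. Rate constants are normalized to DMSO controls.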
GLP1R cytotox – cytotoxic in the GLP-1 receptor inverse agonist counter-screen; HEK293 cAMP-luciferase reporter cells, luminescence, 24 h; Potency, µM (titrated, usually from 38.3 µM), without a hit: top-dose activity change, negative = inhibition, hits mostly inhibitors; actives 0.13% (n = 410,000); AID 624418;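 further: loss of luciferase light is scored as toxicity; potency means the concentration at half of the fitted maximal effect; on the % scale 0 is the no-effect control and ±100 the full control effect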
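Step one: seed cells (200 cells/uL, DMEM with 10% Nu serum, 1% pen-strep). Step two: 12-hour incubation at 37 deg C. Step three: pin 23 nL compound, incubate 24 hr. Step four: add luciferase reagent, read luminescence 12 min later.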
GLP1R inv ag – GLP-1 receptor (human) inverse agonism. HEK293 GLP-1R CRE-luciferase, luminescence, 24 h; GLP-1R form is constitutively active. actives 1.6% (n = 410,000). P43220. Potency, µM (series often up to 38.3 µM), for inactives: at the highest dose activity change, negative = inhibition, most hits filed as inhibitors; further: potency means the concentration at half of the fitted maximal effect; on the % scale 0 is the no-effect control and ±100 the full control effect; nearly all actives have a fitted effect of over 55% in size
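HEK293 cells stably co-expressing a cAMP-responsive luciferase reporter and constitutively active GLP-1R were seeded, incubated 12 h, then exposed to compounds for 24 h at 37 C. Luminescence was read 12 min after detection reagent; inverse agonists lower signal.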
* = called active by the depositor; ? = inconclusive; · = no result given. Only some compounds are listed: those with a hit (about 2.8% of all), similar ones and a draw of the others. Unless noted, the call rests on the fitted dose curve; in most records, active means well fitted curve in the direction sought with a large enough effect; inconclusive means small, poorly fitted or top-dose-only effect, or another doubt; inactive means no such curve, though single readings can be large; an effect the other way counts as inactive or inconclusive.

SMILES | GLP1R ag | GLS inhibitor | KCNH2 3.1 inh | KCNH2 WT inh | GLP1R cytotox | GLP1R inv ag
O=C(COc1ccccc1[N+](=O)[O-])Nc1ccc(NC(=O)c2cc3ccccc3o2)cc1 | 8% | 8% | -119* | -4 | -21% | ?
CCN(CC)CCN(C(=O)c1ccc2ccccc2c1)c1nc2ccc(OC)cc2s1 | -3% | 14% | -6 | 20 | 4% | -22%
COc1cccc(/C=N/n2c(C3CCCCC3)n[nH]c2=S)c1O | 11% | 7.9µM* | -9 | -19 | -4% | -5%
COc1ccc(C2C(C#N)=C(N)Nc3nc4ccccc4n32)cc1 (configuration not stated) | -18% | 7% | 11 | -113* | 10% | 19%
Cc1cccc(N2CCN(C(=O)c3ccc4[nH]c(C)c(C)c4c3)CC2)c1C | 11% | -18% | -5 | 0 | -16% | 2.5µM*
COCCCNC(=S)N1CCC(C(=O)c2ccc(Cl)cc2)CC1 | 0% | 4% | -19 | 7 | -1% | 5.6µM*
COc1ccc(C)cc1NC(=O)C1CCCN(S(=O)(=O)c2ccc3c(c2)oc(=O)n3C)C1 (configuration not stated) | 1% | -2% | · | · | -17% | -13%
CCOc1ccc(NC(=O)c2cnn(-c3ccc(C)c(Cl)c3)c2C2CCNCC2)cc1 | -2% | 3% | · | · | ? | 8.9µM*
c1cnc(N2CCN(Cc3c[nH]c4ccccc34)CC2)nc1 | 9% | 17% | -6 | 21 | -16% | ?
C[C@H](c1ccccc1)N1C[C@@H](COCc2ccccc2)Oc2cc(N3CC[C@H](O)C3)ccc2S1(=O)=O | -2% | 9% | · | · | -1% | ?
O=C(C1CCC(Cn2c(=S)[nH]c3ccccc3c2=O)CC1)N1CCN(c2ccccc2)CC1 (configuration not stated) | -11% | 31% | -33 | 4 | -5% | 3.5µM*
CC(C)c1ccc(/C=C/C(=O)NC(=S)Nc2ccc(CN3CCOCC3)cc2)cc1 | -1% | 2% | -2 | 5 | 10µM* | ?
CCCCOc1ccc(C(O)C(CN2CCOCC2)c2ccccc2)cc1 (configuration not stated) | -1% | 10% | -6 | 7 | 2% | 10µM*
Cc1cn2c(=O)cc(COC(=O)c3cccc(NC(=O)c4ccc(C(C)(C)C)cc4)c3)nc2s1 | · | -6% | · | · | 1% | -9%
COc1cccc(-n2c(=O)c3c(C)c(C(=O)N(C)C)sc3n(Cc3ccc(F)cc3Cl)c2=O)c1 | · | 4% | · | · | 3% | 1%
COc1ccc(OC)c(NC(=O)Nc2c(C)n(C)n(-c3ccccc3)c2=O)c1 | · | 16% | · | · | 10% | 0%
Cn1cc(CN2CCC(C(=O)Nc3ccc(Oc4ccccc4F)cc3)CC2)cn1 | -3% | -11% | -3 | -14 | 23% | 11µM*
COc1cc(C(=O)Oc2ccccc2/C=N/NC(=O)c2ccc(C)c(Cl)c2)cc(OC)c1OC | -4% | -1% | 10 | -3 | ? | -2%
O=C(NN=C1CCCCCC1)c1cc(-c2ccccc2)nc2ccccc12 | 4% | ? | 1 | -3 | -21% | -6%
COc1ccc(OC)c(CCNc2ncnc3onc(-c4ccc(Cl)cc4)c23)c1 | 4% | 5% | · | · | 9% | ?
CN(C(=O)COC(=O)C12CC3CC(CC(Cl)(C3)C1)C2)C1(C#N)CCCCC1 | -5% | -3% | 4 | 4 | -36% | 13µM*
COC(=O)CC(=O)CSc1nc2c(cc1C#N)CCC2 | -1% | 10% | 21 | -8 | 22% | 50%

Source: PubChem (National Center for Advancing Translational Sciences (NCATS))
